Measurements: PubChem BioAssay (EPA / NIEHS)
Records with an inconclusive call do not appear. Active and inactive are the calls of the source. How the source made its calls, unless noted: active means hit-call score of the fitted dose curve at least 0.9, where 1 is the maximum; inactive means score below 0.9.

Columns and labels:
[1] = biological target: Peroxisome proliferator-activated receptor gamma (Homo sapiens) (UniProt P37231); experiment: OT_PPARg_PPARgSRC1_0480: Odyssey Thera (OT) 8-hour Protein-Complementation Assay for Peroxisome Proliferator-activated Receptor Gamma / SRC-1 Co-activator (AID 2283387; active means hit-call score of the fitted dose curve at least 0.9, where 1 is the maximum;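 further: nuclear to cytoplasmic split Venus YFP fluorescence ratio reporting PPARg SRC-1 interaction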)
Sequence of Peroxisome proliferator-activated receptor gamma (Homo sapiens) (P37231 whole entry, looked up, the tested form may be a part): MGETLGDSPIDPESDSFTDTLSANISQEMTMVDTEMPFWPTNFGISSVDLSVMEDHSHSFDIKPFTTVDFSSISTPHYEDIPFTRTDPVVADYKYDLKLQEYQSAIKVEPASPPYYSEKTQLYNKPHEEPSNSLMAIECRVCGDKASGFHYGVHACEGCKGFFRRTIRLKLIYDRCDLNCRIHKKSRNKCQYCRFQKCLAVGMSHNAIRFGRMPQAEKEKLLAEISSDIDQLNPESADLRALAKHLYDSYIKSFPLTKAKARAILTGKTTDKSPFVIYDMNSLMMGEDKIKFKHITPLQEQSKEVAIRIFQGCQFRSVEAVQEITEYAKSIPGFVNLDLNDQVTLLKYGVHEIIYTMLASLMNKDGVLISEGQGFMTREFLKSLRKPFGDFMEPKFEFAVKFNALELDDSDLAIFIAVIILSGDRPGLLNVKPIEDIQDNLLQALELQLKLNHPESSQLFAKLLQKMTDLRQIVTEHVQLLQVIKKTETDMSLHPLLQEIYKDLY
Outline: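 Protein-fragment complementation of split Venus YFP reports PPARg/SRC-1 interaction in HEK293T (transfected 48 h before treatment), exposed 8 h. Readout: N/C fluorescence ratio at 488 nm from imaging, Draq5 for segmentation, positive fit relative to DMSO.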

[2] = biological target: Peroxisome proliferator-activated receptor gamma (Homo sapiens) (UniProt P37231); experiment: OT_PPARg_PPARgSRC1_1440: Odyssey Thera (OT) 24-hour Protein-Complementation Assay for Peroxisome Proliferator-activated Receptor Gamma/ SRC-1 Co-activator (AID 2283388; active means hit-call score of the fitted dose curve at least 0.9, where 1 is the maximum;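 further: nuclear to cytoplasmic ratio of reconstituted Venus YFP fluorescence in fixed imaged cells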)
Outline: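 Readout is the 488 nm N/C fluorescence ratio from fixed, Draq5-stained HEK293T cells after 24 h compound exposure. Cells carried transiently transfected PPARg and SRC-1 fused to Venus fragments, transfected 48 h before treatment.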

[3] = CEETOX_H295R_ANDR: CeeTox H295R High-throughput Steroidogenesis Assay for Androstenedione (ANDR) (AID 2283436); settings: actives raise or lower the signal
Outline: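 Medium from 48 h chemical-treated H295R adrenal cells was extracted with MTBE and androstenedione measured by LC-MS/MS. Activity was fit in both directions relative to DMSO. Cytotoxic concentrations were re-tested after dilution until MTT viability reached ≥70%.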

[4] = CEETOX_H295R_CORTIC: CeeTox H295R High-throughput Steroidogenesis Assay for Corticosterone (CORTIC) (AID 2283437); settings: actives raise or lower the signal
Outline: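 Medium corticosterone was quantified by tandem mass spectrometry following 48 hours of chemical exposure (0.1% DMSO) in human H295R cells previously stimulated 48 hours with 10 uM forskolin. Viability checked by MTT; chemicals diluted and retested when viability fell below 70%.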

[5] = CEETOX_H295R_CORTISOL: CeeTox H295R High-throughput Steroidogenesis Assay for Cortisol (AID 2283438); settings: actives raise or lower the signal;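 further: cortisol secreted into medium quantified by LC-MS/MS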
Outline: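 Steroidogenesis in H295R, per modified OECD 456: 48 h forskolin (10 uM), then 48 h exposure, 0.1% DMSO. Cortisol by extraction and tandem MS; viability by MTT (570/650 nm); cytotoxic chemicals diluted and re-tested.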

[6] = CEETOX_H295R_DOC: CeeTox H295R High-throughput Steroidogenesis Assay for DOC (AID 2283439); settings: actives raise or lower the signal
Outline: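 H295R, fsk 10 uM ×48 h pre, cmpd ×48 h (0.1% DMSO). Media → MTBE extr. → LC-MS/MS, DOC. Bidirectional fit vs DMSO; MTT viability same wells, re-test diluted if <70%.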

[7] = read-out: Tumor necrosis factor receptor superfamily member 6 (Homo sapiens) (UniProt P25445); experiment: LTEA_HepaRG_FAS: Life Technologies and Expression Analysis (LTEA) Assay for Fas cell surface death receptor (FAS) using HepaRG (AID 2283447); settings: mRNA level, 48 h; actives raise or lower the signal
Outline: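 FAS transcript level was measured by TaqMan qRT-PCR against three housekeeping genes after 48 h chemical exposure. Cells were HepaRG, 0.5% DMSO vehicle, with a top concentration of 100 uM and half-log dilutions over eight points, in duplicate.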

[8] = read-out: Fatty acid synthase (Homo sapiens) (UniProt P49327); experiment: LTEA_HepaRG_FASN: Life Technologies and Expression Analysis (LTEA) Assay for Fatty Acid Synthase (FASN) using HepaRG (AID 2283448); settings: mRNA level, 48 h; actives raise or lower the signal;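 on AC50: differentiated human HepaRG liver cells in serum-free induction medium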
Outline: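 In human HepaRG cultures, 48 h chemical exposure (up to 100 uM, 0.5% DMSO) preceded TaqMan qRT-PCR of FASN.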

[9] = read-out: Cyclin D2 (CCND2), CCND2 (gene 894); experiment: LTEA_HepaRG_CCND2: Life Technologies and Expression Analysis (LTEA) Assay for Cyclin D2 (CCND2) using HepaRG (AID 2283449); settings: mRNA level, 48 h; actives raise or lower the signal
Outline: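 CCND2 transcript levels, quantified by qRT-PCR and normalised to three housekeeping genes, were fitted bidirectionally against 0.5% DMSO. HepaRG cultures were dosed 48 h in duplicate with an 8-point half-log series up to 100 uM.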

[10] = read-out: Cyclin Dependent Kinase Inhibitor 1A (CDKN1A), CDKN1A (gene 1026); experiment: LTEA_HepaRG_CDKN1A: Life Technologies and Expression Analysis (LTEA) Assay for Cyclin Dependent Kinase Inhibitor 1A (CDKN1A) using HepaRG (AID 2283450); settings: mRNA level, 48 h; actives raise or lower the signal
Outline: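 Expression quantified by Fluidigm qRT-PCR with ACTB, GAPDH and POLR2A normalization, fitted bidirectionally against 0.5% DMSO. Cells: HepaRG, plated 48 h then treated 48 h in serum-free induction medium, top concentration 100 uM with half-log dilutions.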

[11] = read-out: Cyclin D1 (CCND1), CCND1 (gene 595); experiment: LTEA_HepaRG_CCND1: Life Technologies and Expression Analysis (LTEA) Assay for Cyclin D1 (CCND1) using HepaRG (AID 2283451); settings: mRNA level, 48 h; actives raise or lower the signal;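 on AC50: differentiated human HepaRG liver cells in serum-free induction medium; TaqMan qRT-PCR transcript level normalised to ACTB GAPDH and POLR2A housekeeping genes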
Outline: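 Expression of CCND1 was quantified by qRT-PCR on Fluidigm arrays using ACTB, GAPDH and POLR2A as reference genes. HepaRG cultures, plated 48 h beforehand, were dosed for 48 h at up to 100 uM (half-log, 8 points) in 0.5% DMSO.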

[12] = read-out: catalase (CAT), CAT (gene 847); experiment: LTEA_HepaRG_CAT: Life Technologies and Expression Analysis (LTEA) Assay for catalase (CAT) using HepaRG (AID 2283452); settings: mRNA level, 48 h; actives raise or lower the signal;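 on AC50: TaqMan qRT-PCR signal normalized to ACTB GAPDH and POLR2A housekeeping genes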
Outline: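 Expression of CAT was quantified by TaqMan qRT-PCR with ACTB/GAPDH/POLR2A normalization after 48 h chemical exposure of HepaRG. Eight-point half-log series, top 100 uM, in 0.5% DMSO; gain or loss fitted against vehicle.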

[13] = read-out: flavin-containing dimethylaniline monooxygenases 3 (FMO3), FMO3 (gene 2328); experiment: LTEA_HepaRG_FMO3: Life Technologies and Expression Analysis (LTEA) Assay for flavin-containing dimethylaniline monooxygenases 3 (FMO3) using HepaRG (AID 2283453); settings: mRNA level, 48 h; actives raise or lower the signal;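 on AC50: differentiated human HepaRG liver cells in serum-free induction medium; FMO3 transcript by TaqMan qRT-PCR normalized to ACTB GAPDH and POLR2A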
Outline: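 Eight-point concentration-response in serum-free HepaRG cultures (top 100 uM, 0.5% DMSO, 48 h). Read-out: FMO3 mRNA level normalized to three endogenous control genes, fitted bidirectionally versus vehicle.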

[14] = read-out: Cytochrome P450 (CYP1A1), CYP1A1 (gene 1543); experiment: LTEA_HepaRG_CYP1A1: Life Technologies and Expression Analysis (LTEA) Assay for Cytochrome P450 (CYP1A1) using HepaRG (AID 2283454); settings: mRNA level, 48 h; actives raise or lower the signal
Outline: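 CYP1A1 transcript levels measured by Fluidigm qRT-PCR against three housekeeping genes, 48 h after chemical dosing of human HepaRG cells (highest concentration 100 uM, half-log steps, 0.5% DMSO vehicle). Gain or loss of signal fitted relative to DMSO.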

[15] = read-out: CFLAR gene, CFLAR (gene 8837); experiment: LTEA_HepaRG_CFLAR: Life Technologies and Expression Analysis (LTEA) Assay for CFLAR gene using HepaRG (AID 2283455); settings: mRNA level, 48 h; actives raise or lower the signal
Outline: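 Transcript level by qRT-PCR (normalized to ACTB, GAPDH and POLR2A) after 48 h chemical exposure of HepaRG cells, top concentration 100 uM with half-log steps, 0.5% DMSO vehicle, duplicates; fitted bidirectionally against DMSO baseline.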

[16] = CEETOX_H295R_OHPROG: CeeTox H295R High-throughput Steroidogenesis Assay for OH-Progesterone (OHPROG) (AID 2283435); settings: actives raise or lower the signal;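 further: 17alpha-hydroxyprogesterone secreted into medium measured by HPLC-MS/MS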
Outline: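 Human adrenocortical H295R cells, passage 10 or lower, were treated with chemical for 48 h after forskolin priming, and hormone output in the medium was quantified by LC-MS/MS.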

[17] = CEETOX_H295R_ESTRADIOL: CeeTox H295R High-throughput Steroidogenesis Assay for Estradiol (AID 2283440); settings: actives raise or lower the signal;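 further: estradiol secreted into medium quantified by LC-MS/MS after dansyl derivatisation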
Outline: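 Estradiol in spent medium measured by LC-MS/MS after dansyl chloride derivatisation. Forskolin-primed (10 uM, 48 h) human adrenal H295R cells received test chemical 48 h at 0.1% DMSO; concentrations lowered until MTT viability >/=70%.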

[18] = CEETOX_H295R_ESTRONE: CeeTox H295R High-throughput Steroidogenesis Assay for Estrone (AID 2283441); settings: actives raise or lower the signal;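 further: estrone secreted into medium measured by LC-MS/MS after dansyl derivatization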
Outline: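 Forskolin-stimulated H295R cells are treated 48 h with chemical, and estrone in the medium is measured by LC-MS/MS. Activity is fitted in both directions relative to DMSO controls, with chemicals diluted until MTT viability reaches at least 70%.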

[19] = CEETOX_H295R_PROG: CeeTox H295R High-throughput Steroidogenesis Assay for Progesterone (PROG) (AID 2283442); settings: actives raise or lower the signal
Outline: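 Progesterone secreted by human H295R cells was measured by LC-MS/MS following 48 h chemical exposure at 0.1% DMSO, preceded by 48 h forskolin (10 uM) stimulation. Same-well MTT viability; cytotoxic concentrations diluted 10- or 100-fold and retested.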

[20] = read-out: Forkhead box O1 (FOXO1), FOXO1 (gene 2308); experiment: LTEA_HepaRG_FOXO1: Life Technologies and Expression Analysis (LTEA) Assay for Forkhead box O1 (FOXO1) using HepaRG (AID 2283456); settings: mRNA level, 48 h; actives raise or lower the signal
Outline: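 FOXO1 transcript quantified by qRT-PCR after 48 h chemical exposure (top 100 uM, half-log steps, 0.5% DMSO) of HepaRG cells, housekeeping-normalized (ACTB/GAPDH/POLR2A). Changes fitted in both directions relative to vehicle.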

Sequence of Fatty acid synthase (Homo sapiens) (P49327 whole entry, looked up): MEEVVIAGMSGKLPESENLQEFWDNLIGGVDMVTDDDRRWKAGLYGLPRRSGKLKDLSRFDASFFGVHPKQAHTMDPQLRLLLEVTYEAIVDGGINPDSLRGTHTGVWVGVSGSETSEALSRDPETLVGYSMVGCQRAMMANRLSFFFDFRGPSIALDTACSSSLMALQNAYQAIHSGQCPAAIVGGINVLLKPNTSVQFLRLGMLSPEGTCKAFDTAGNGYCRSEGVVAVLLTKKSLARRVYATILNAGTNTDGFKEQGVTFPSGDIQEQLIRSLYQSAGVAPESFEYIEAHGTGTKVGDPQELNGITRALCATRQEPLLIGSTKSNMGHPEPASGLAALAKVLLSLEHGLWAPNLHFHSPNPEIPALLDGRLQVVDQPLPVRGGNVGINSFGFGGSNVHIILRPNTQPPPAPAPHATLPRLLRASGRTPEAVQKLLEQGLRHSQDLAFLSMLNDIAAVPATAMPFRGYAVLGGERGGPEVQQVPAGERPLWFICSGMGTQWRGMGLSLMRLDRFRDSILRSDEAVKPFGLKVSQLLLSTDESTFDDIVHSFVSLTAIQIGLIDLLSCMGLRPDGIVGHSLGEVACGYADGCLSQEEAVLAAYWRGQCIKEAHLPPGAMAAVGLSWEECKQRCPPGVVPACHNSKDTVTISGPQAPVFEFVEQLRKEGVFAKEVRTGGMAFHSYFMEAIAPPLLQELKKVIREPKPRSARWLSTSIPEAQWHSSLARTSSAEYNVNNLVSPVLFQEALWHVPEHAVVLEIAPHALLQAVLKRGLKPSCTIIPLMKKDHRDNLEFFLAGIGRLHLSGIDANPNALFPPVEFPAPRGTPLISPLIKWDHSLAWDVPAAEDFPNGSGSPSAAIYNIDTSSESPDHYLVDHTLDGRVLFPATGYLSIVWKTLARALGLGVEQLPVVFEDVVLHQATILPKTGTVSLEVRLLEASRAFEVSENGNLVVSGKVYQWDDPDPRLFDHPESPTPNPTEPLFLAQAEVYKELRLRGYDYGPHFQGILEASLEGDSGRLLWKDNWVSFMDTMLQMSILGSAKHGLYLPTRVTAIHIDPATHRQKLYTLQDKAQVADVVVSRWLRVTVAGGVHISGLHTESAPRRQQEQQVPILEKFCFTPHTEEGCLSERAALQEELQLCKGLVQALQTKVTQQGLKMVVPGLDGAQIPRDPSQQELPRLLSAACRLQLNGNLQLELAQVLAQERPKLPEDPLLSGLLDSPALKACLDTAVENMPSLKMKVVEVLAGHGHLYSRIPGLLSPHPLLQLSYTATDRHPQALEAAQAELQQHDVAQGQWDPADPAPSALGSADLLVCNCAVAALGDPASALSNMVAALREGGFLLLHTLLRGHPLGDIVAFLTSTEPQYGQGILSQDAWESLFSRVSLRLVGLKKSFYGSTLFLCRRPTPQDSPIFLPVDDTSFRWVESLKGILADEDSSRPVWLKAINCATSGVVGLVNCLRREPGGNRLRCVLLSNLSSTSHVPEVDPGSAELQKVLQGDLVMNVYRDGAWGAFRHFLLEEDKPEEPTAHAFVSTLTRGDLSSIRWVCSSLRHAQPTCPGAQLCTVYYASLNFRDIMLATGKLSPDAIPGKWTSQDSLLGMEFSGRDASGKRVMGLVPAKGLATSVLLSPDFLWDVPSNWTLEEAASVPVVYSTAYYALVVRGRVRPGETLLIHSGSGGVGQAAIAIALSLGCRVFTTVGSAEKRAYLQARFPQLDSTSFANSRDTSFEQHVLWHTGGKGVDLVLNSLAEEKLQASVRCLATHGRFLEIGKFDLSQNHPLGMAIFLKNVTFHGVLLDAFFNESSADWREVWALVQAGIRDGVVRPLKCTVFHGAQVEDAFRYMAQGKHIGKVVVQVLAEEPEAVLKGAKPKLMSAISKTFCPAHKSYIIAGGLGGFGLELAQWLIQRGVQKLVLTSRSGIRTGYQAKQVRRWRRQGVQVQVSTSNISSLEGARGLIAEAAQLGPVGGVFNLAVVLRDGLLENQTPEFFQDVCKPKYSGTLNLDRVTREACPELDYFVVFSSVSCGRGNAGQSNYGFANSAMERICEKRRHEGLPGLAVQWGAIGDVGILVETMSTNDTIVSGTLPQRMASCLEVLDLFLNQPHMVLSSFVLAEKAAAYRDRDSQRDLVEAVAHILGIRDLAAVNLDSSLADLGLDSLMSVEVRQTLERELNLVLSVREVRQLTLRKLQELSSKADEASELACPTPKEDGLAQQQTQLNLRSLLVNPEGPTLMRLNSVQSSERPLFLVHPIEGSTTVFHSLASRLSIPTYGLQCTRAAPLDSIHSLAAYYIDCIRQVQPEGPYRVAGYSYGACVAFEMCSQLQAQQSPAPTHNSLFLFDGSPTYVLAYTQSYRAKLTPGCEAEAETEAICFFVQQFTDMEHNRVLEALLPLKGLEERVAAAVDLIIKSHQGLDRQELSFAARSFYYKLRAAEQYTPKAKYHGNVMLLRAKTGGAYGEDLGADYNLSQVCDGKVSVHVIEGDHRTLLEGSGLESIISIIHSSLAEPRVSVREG

For `CC1=C2C[C@H]3[C@@H](CC=C4C[C@@H](O)CC[C@@]43C)[C@@H]2CC[C@]12O[C@@H]1C[C@H](C)CN[C@H]1[C@H]2C`, the outcome [1] was “inactive”, the outcome [2] was “inactive” and the outcome [3] was “inactive”. The outcome [4] was “inactive”, the outcome [5] was “inactive” and the outcome [6] was “inactive”. For the same compound, the outcome [7] was “inactive”, the outcome [8] was “inactive” and the outcome [9] was “inactive”. For the same compound, the outcome [10] was “inactive”, the outcome [11] was “inactive” and the outcome [12] was “inactive”. The outcome [13] was “inactive”, the AC50 [14] was 34.3 µM (active) and the outcome [15] was “inactive”.
For `CC#Cc1cc(C)nc(Nc2ccccc2)n1`, the outcome [1] was “inactive”, the outcome [2] was “inactive” and the AC50 [16] was 34.8 µM (active). For the same compound, the outcome [4] was “inactive”, the outcome [5] was “inactive” and the outcome [6] was “inactive”. For the same compound, the outcome [17] was “inactive”, the outcome [18] was “inactive” and the outcome [19] was “inactive”. For the same compound, the outcome [7] was “inactive”, the AC50 [8] was 1.83 µM (active) and the outcome [9] was “inactive”. The AC50 [10] was 80.1 µM (active), the AC50 [11] was 13.3 µM (active) and the outcome [12] was “inactive”. The AC50 [13] was 21.8 µM (active), the AC50 [14] was 13.8 µM (active) and the outcome [15] was “inactive”. For the same compound, the outcome [20] was “inactive”.
With `Cc1cc(O)ccc1Cl` the outcome [1] was “inactive”, the outcome [2] was “inactive” and the AC50 [16] was 21.5 µM (active). For the same compound, the outcome [4] was “inactive”, the outcome [5] was “inactive” and the outcome [6] was “inactive”. For the same compound, the outcome [17] was “inactive”, the outcome [18] was “inactive” and the outcome [19] was “inactive”. The outcome [7] was “inactive”, the outcome [8] was “inactive” and the outcome [10] was “inactive”. The outcome [11] was “inactive”, the outcome [12] was “inactive” and the outcome [13] was “inactive”. The outcome [14] was “inactive”, the outcome [15] was “inactive” and the outcome [20] was “inactive”.
For `CCCN(CCC)N=O`, the outcome [1] was “inactive”, the outcome [2] was “inactive” and the outcome [7] was “inactive”. For the same compound, the outcome [8] was “inactive”, the outcome [9] was “inactive” and the outcome [10] was “inactive”. The outcome [11] was “inactive”, the outcome [12] was “inactive” and the outcome [13] was “inactive”. For the same compound, the AC50 [14] was 50 µM (active) and the outcome [15] was “inactive”.
With `Oc1ccc(C(c2ccc(O)cc2)(C(F)(F)F)C(F)(F)F)cc1` the outcome [1] was “inactive”, the outcome [2] was “inactive” and the outcome [7] was “inactive”. The AC50 [8] was 90.7 µM (active), the AC50 [9] was 0.147 µM (active) and the outcome [10] was “inactive”. The outcome [11] was “inactive”, the AC50 [12] was 89.2 µM (active) and the AC50 [13] was 78.3 µM (active). For the same compound, the AC50 [14] was 50 µM (active), the AC50 [15] was 91.3 µM (active) and the AC50 [20] was 81 µM (active).
In the case of `CCCCCCCCOC(=O)c1ccccc1C(=O)OCCCCCCCC`, the outcome [1] is reported as “inactive”, the outcome [2] is reported as “inactive” and the outcome [7] is reported as “inactive”. The outcome [8] was “inactive”, the outcome [9] was “inactive” and the outcome [10] was “inactive”. The outcome [11] was “inactive”, the outcome [12] was “inactive” and the outcome [13] was “inactive”. The outcome [14] was “inactive”, the outcome [15] was “inactive” and the outcome [20] was “inactive”.
With `ClC1=C(Cl)[C@]2(Cl)[C@@H]3[C@@H](Cl)[C@H]4O[C@H]4[C@@H]3C1(Cl)C2(Cl)Cl` the outcome [1] was “inactive”, the outcome [2] was “inactive” and the outcome [7] was “inactive”. The outcome [8] was “inactive”, the outcome [10] was “inactive” and the outcome [11] was “inactive”. For the same compound, the outcome [12] was “inactive”, the outcome [13] was “inactive” and the AC50 [14] was 50 µM (active). The outcome [15] was “inactive” and the outcome [20] was “inactive”.
